# Reference: PubChem BioAssay AID720553 (National Center for Advancing Translational Sciences (NCATS), 2013)
# Hit rate of the full screen: of about 340,000 compounds, about 3,300 (0.97%) were called active. The sample as a whole holds a higher share of actives than the screen did. Unmarked numbers belong to inactive results.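 Rule for the calls: active = maximum activity change below -70%; inconclusive = maximum activity change from -70% to -50%; inactive = maximum activity change above -50%.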
# Tested on: Potassium voltage-gated channel subfamily H member 2, brain isoform KCNH2 3.1 (human)
# Experiment: qHTS for Inhibitors of KCHN2 3.1: Mutant qHTS
# Settings: U2OS KCNH2 3.1, thallium flux FluxOr; active compounds read low
# Summary of the method: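 Thallium flux read-out: FluxOr dye with Red40 quencher in HBSS/HEPES, 45 min at RT. Rate constants from kinetic reads were normalized to positive and negative DMSO controls. Cells: U2OS virally expressing the 3.1 isoform.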
# % is set by controls: 0 for no effect and ±100 for the full control effect.
row,Structure (SMILES),activity change
1,N=c1n(CCc2ccccc2)c2ccccc2n1Cc1ccccc1F,-48.9%
2,Cc1ccc(-c2ccc(CN3C(C(C)C)C(=O)N(Cc4cn(CCC5OCCCO5)nn4)CCS3(=O)=O)cc2)cc1 (stereo not drawn),-5.44%
3,CC1(C)OC(=O)C2=C(CC(c3ccccc3)OC2CCc2ccccc2)O1 (stereo not drawn),-4.16%
4,Cc1sc2nc(-c3ccccc3F)oc(=O)c2c1C,9.16%
5,O=C1c2ccccc2C(=O)c2c1cccc2N1CCN(CCO)CC1,-26.5%
6,O=C(CN1CCN(C(=O)c2cccc(F)c2)CC1)Nc1ccccc1F,-0.253%
7,CCCc1nn2c(=O)cc(CSCC(=O)Nc3cccc(C)c3)nc2s1,-91.5% (active)
8,COc1cc(C(=O)N2CCN(C/C=C/c3ccccc3)CC2)cc(OC)c1C,-2.35%
9,CCCn1c(N)c(C(=O)CSc2nnc(Cc3cccs3)n2C2CC2)c(=O)[nH]c1=O,7.67%
10,CCC(O)C1CCN(Cc2cn(-c3ccc(OC)cc3)nc2-c2cccc(F)c2)CC1 (stereo not drawn),-90.7% (active)
11,COc1ccc(C(C)(C)C)cc1NC(=O)CN(C)C1=NS(=O)(=O)c2ccccc21,-5.7%
12,C[C@@H]1CN([C@@H](C)CO)S(=O)(=O)c2ccc(-c3ccc(C(=O)N(C)C)cc3)cc2O[C@@H]1CN(C)Cc1ccccc1C(=O)O,-0.261%
13,N#Cc1cccc(NC(=O)CCC2CCCC2)c1,-4.75%
14,COc1ccc(CN2CN(C(C)C)CSC2=S)cc1,-82.5% (active)
15,COc1cccc(CNC(=O)CCC2CCCN(C(=O)c3ccoc3C)C2)c1 (stereo not drawn),-8.72%
16,O=C(CCc1ccccc1)Nc1ccnn1C1CCN(Cc2ccc(OCCO)cc2)CC1,-97.2% (active)
17,COc1ccc(S(=O)(=O)NCC(c2ccc(C)cc2)N2CCN(C)CC2)cc1OC (stereo not drawn),-2.06%
18,NC1=CC(=O)C(=O)c2cccnc21,-3.65%
19,CC1(C(=O)OCC(=O)Nc2ncc(Cl)cc2Cl)CC1(Cl)Cl (stereo not drawn),0.747%
20,O=C(c1ccc(N2CCOCC2)c([N+](=O)[O-])c1)N1CCN(c2ccccc2F)CC1,1.08%
21,O=C(Nc1ccc(Cl)cn1)c1ccccc1-c1ccccc1,-14.9%
22,CC1=C(C(=O)OCC2CCCCC2)C(c2ccc(F)cc2)NC(=O)N1 (stereo not drawn),-100% (active)
23,CCOc1ccc(S(=O)(=O)N2CCC(c3ccccc3)CC2)cc1C(=O)O,-0.0458%
24,Cn1cc(CN2CCC(C(O)CCc3ccccc3)CC2)c(-c2ccccc2F)n1 (stereo not drawn),-8.61%
25,COc1ccc(F)c(-c2nc(CN3CCC(c4ccccc4)CC3)c(C)o2)c1,-31.2%
26,Cc1ccc(C(=O)OCC(=O)NC2CCCCCCC2)cc1C,8.83%
27,CCN(CC)C(=O)C1=C(C)N(Cc2ccc(OC)cc2)C(=O)C(CC(=O)NCc2ccco2)C1 (stereo not drawn),22.6%

row,Structure (SMILES),activity change
1,C[C@H]1Cn2cnc(C(=O)N[C@H](C)c3ccccc3)c2C(=O)N1,-8.17%
2,COc1cc(NC(=O)c2ccccc2NS(=O)(=O)c2ccc(Cl)s2)cc(OC)c1,-9.39%
3,COc1ccc(S(=O)(=O)N2CCC(C(=O)NCCC(=O)NCCc3cccc(F)c3)CC2)cc1,-0.519%
4,Cc1ccn(CC(=O)NC2CCCN(Cc3ccccc3F)C2)n1 (stereo not drawn),7.86%
5,Cc1ccc([C@@H]2CC=C(C(=O)O)[C@H](c3cccc(Cl)c3)N2S(=O)(=O)c2ccc(C)cc2)cc1,-83.7% (active)
6,O=C(O)C(=Cc1ccc([N+](=O)[O-])cc1)CCc1ccccc1,-2.12%
7,CC(=NNC(N)=O)C1CC2CCC1CC2 (stereo not drawn),0.306%
8,Cn1c(SCC(=O)N2CCOCC2)nnc1-c1ccc(NC(=O)c2ccccc2F)cc1,7.57%
9,O=S(=O)(c1cccc(C(F)(F)F)c1)N1c2ccccc2-n2cccc2C1c1cccnc1 (stereo not drawn),-17.4%
10,Cc1cc2oc(=O)cc(CN(C)Cc3ccc(OC(F)F)cc3)c2cc1Cl,-76% (active)
11,CCOc1cc(/C=N/NC(=O)CN2CCCCC2)ccc1O,1.68%
12,O=C1CCC(=O)N1CCC(=O)N(C(=O)NC1CCCCC1)C1CCCCC1,-16.1%
13,COC(=O)[C@H]1C[C@H](OC(=O)NCc2ccccc2)[C@@]2(O)CN(S(=O)(=O)c3ccc(C)cc3)CC2[C@H]1C(=O)OC (stereo partly drawn),2.28%
14,Cc1ccc2[nH]c(=O)c(CN(CC3COCCO3)C(=O)Nc3ccccc3C)cc2c1 (stereo not drawn),-106% (active)
15,CC(C)=CCCC(C)CN1CCC(n2nccc2NC(=O)c2ccccc2)CC1 (stereo not drawn),-34.5%
16,CC(=O)c1ccc(OCC(O)CN2CCN(S(=O)(=O)c3cccc(Br)c3)CC2)cc1 (stereo not drawn),-4.78%
17,CC(=O)Nc1ccc(C=Cc2ccc([N+](=O)[O-])cc2)cc1,-16.2%
18,COc1ccccc1NC(=O)CCN1CCN(c2ccc(Cl)cc2)CC1,-5.85%
19,Cc1noc(/C=C/c2ccco2)c1S(=O)(=O)N1CCC(C(=O)Nc2ccc(Cl)cn2)CC1,-73.5% (active)
20,c1ccc2c(c1)nnn2-c1ccncc1,1.83%
21,CC1CN(C(=O)CCC(=O)NC2CCN(Cc3ccccc3)CC2)c2ccccc2O1 (stereo not drawn),-0.725%
22,CCn1c(CN2C(=O)CSc3ccccc32)n[nH]c1=S,-86.9% (active)
23,O=C(COc1ccc(Br)cc1)OCC(=O)c1ccc[nH]1,-1.12%
24,COCCCNC(=O)COc1cc(C)c(Cl)c(C)c1,30.5%
25,CCCCCCN1C[C@H](O)[C@@H](n2cc(C3CC3)nn2)C[C@@H]1c1ccc(Cl)cc1,-39.7%
26,Cc1cccc(C(=O)OCC(=O)Nc2sccc2C(N)=O)c1C,0.26%
